Source: PubChem BioAssay (EPA / NIEHS)
Records with an inconclusive call do not appear. The source made the active and inactive calls. The calls were made as follows, unless noted: active = hit-call score of the fitted dose curve at least 0.9, where 1 is the maximum; inactive = score below 0.9.

Tests used:
[1] = ATG_PXRE_CIS: Attagene CIS-FACTORIAL HepG2 Assay for human Pregnane X Receptor Element (PXRE) (AID 2282957); details: HepG2 Attagene CIS-FACTORIAL PXRE reporter, mRNA; actives raise or lower the signal
Method in brief: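 Reporter transcripts under endogenous PXR-responsive cis-regulation quantified from total RNA of transfected HepG2 cells 24 h post-dosing, via RT-PCR with fluorescent primer extension and capillary electrophoresis. Gain or loss of signal fitted against DMSO baseline.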

[2] = ATG_Sox_CIS: Attagene CIS-FACTORIAL HepG2 Assay for human SRY-box transcription factor (SOX) (AID 2282960); details: HepG2 Attagene cis-factorial SOX reporter, mRNA; actives raise or lower the signal
Method in brief: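 Gain- or loss-of-signal endpoint, fitted bidirectionally with DMSO as negative control. Based on reporter mRNA from transfected HepG2 cells harvested 24 h post-treatment and quantified via RT-PCR and capillary electrophoresis.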

[3] = molecular target: Transcription factor Sp1 (Homo sapiens) (UniProt P08047); assay: ATG_Sp1_CIS: Attagene CIS-FACTORIAL HepG2 Assay for human Specificity Protein 1 (Sp1) (AID 2282961); details: HepG2 Sp1 cis-reporter transcription, actives raise or lower the signal
Method in brief: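 Endpoint reflects endogenous Sp1 transcriptional activity, not an exogenous fusion protein: HepG2 cells with transfected cis-regulated reporters, 24 h dosing, RT-PCR/capillary electrophoresis mRNA read-out, DMSO-normalised bidirectional fit.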

[4] = ATG_SREBP_CIS: Attagene CIS-FACTORIAL HepG2 Assay for human Sterol Regulatory Element Binding (SREBP) (AID 2282962); details: HepG2 Attagene cis-factorial SREBP reporter, mRNA; actives raise or lower the signal
Method in brief: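 Values derive from bidirectional curve fitting with DMSO as baseline. The underlying measurement is reporter mRNA from cis-element-regulated units in transiently transfected HepG2, quantified by RT-PCR and capillary electrophoresis after 24 h exposure.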

[5] = molecular target: Signal transducer and activator of transcription 3 (Homo sapiens) (UniProt P40763); assay: ATG_STAT3_CIS: Attagene CIS-FACTORIAL HepG2 Assay for human Signal Transducer and Activator of Transcription 3 (STAT3) (AID 2282963); details: HepG2, Attagene cis-factorial STAT3 reporter transcription; actives raise or lower the signal
Method in brief: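 Readout: fluorescent reporter mRNA fragments resolved by capillary electrophoresis. Setup: HepG2 transfected with MRTUs reporting endogenous transcription-factor activity, dosed 24 h. Gain or loss of signal fitted bidirectionally against DMSO control.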

[6] = ATG_TA_CIS: Attagene CIS-FACTORIAL HepG2 Assay for human TA Basal Promoter (AID 2282964); details: HepG2 Attagene CIS-factorial TA basal promoter reporter; actives raise or lower the signal
Method in brief: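 Transfected HepG2, 24 h compound exposure; RNA → RT-PCR → FAM primer extension → HpaI cut → CE fluorescence. Gain/loss-of-signal fitted against DMSO negative control. Background-control readout.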

[7] = ATG_TCF_b_cat_CIS: Attagene CIS-FACTORIAL HepG2 Assay for human T-Cell-Factor with beta-catenin (TCF/b-cat) (AID 2282965); details: HepG2 TCF/beta-catenin cis-reporter transcription, actives raise or lower the signal
Method in brief: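 HepG2, transient MRTU transfection, cis-element-driven reporters (endogenous TFs). 24 h compound exposure. Readout: reporter mRNA by RT-PCR + 6-FAM primer extension, HpaI digest, capillary electrophoresis. Gain/loss fit vs DMSO baseline.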

[8] = ATG_TAL_CIS: Attagene CIS-FACTORIAL HepG2 Assay for human TAL Basal Promoter (AID 2282966); details: HepG2 Attagene cis-factorial TAL promoter reporter; actives raise or lower the signal;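 also: background control endpoint measuring basal TAL promoter reporter mRNA not a specific factor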
Method in brief: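 Background-control endpoint: basal TAL promoter reporter transcripts in transiently transfected HepG2, measured 24 h after dosing. Read-out by RT-PCR with fluorescent primer extension and capillary electrophoresis; gain or loss of signal fitted relative to DMSO.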

[9] = ATG_TGFb_CIS: Attagene CIS-FACTORIAL HepG2 Assay for human Transforming Growth Factor (TGF) (AID 2282967); details: HepG2 Attagene CIS TGFb reporter, mRNA transcription; actives raise or lower the signal
Method in brief: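 Readout: fluorescently labeled reporter cDNA fragments resolved by capillary electrophoresis after RT-PCR. Transfected HepG2 cells dosed for 24 h; endogenous TF activity at TGFB1-linked cis element; gain or loss fitted relative to DMSO.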

[10] = ATG_VDRE_CIS: Attagene CIS-FACTORIAL HepG2 Assay for human Vitamin D Receptor Element (VDRE) (AID 2282968); details: HepG2 VDRE cis-reporter transcription, actives raise or lower the signal
Method in brief: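 Transient MRTU transfection of HepG2, 24 h compound exposure. Readout: reporter transcripts via RT-PCR and capillary electrophoresis, fluorescence. Bidirectional fit vs DMSO.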

[11] = molecular target: Estrogen receptor (Homo sapiens) (UniProt P03372); assay: ATG_ERa_TRANS: Attagene TRANS-FACTORIAL HepG2 Assay for human Estrogen Receptor alpha (ERa) (AID 2282970; active = hit-call score of the fitted dose curve at least 0.9, where 1 is the maximum); details: HepG2 Attagene TRANS ERa GAL4 reporter, mRNA
Method in brief: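 Reporter transcripts were measured 24 h after dosing by RT-PCR with fluorescent primer extension and capillary electrophoresis. The system is transiently transfected HepG2 expressing exogenous NR-Gal4 chimeras driving GAL4-UAS reporters; DMSO is the baseline.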

[12] = molecular target: X-box-binding protein 1 (Homo sapiens) (UniProt P17861); assay: ATG_Xbp1_CIS: Attagene CIS-FACTORIAL HepG2 Assay for human X-box Binding Protein 1 (XBP1) (AID 2282972); details: HepG2 XBP1 cis-element reporter, Attagene multiplex; actives raise or lower the signal
Method in brief: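 Human hepatoma HepG2, cis-element reporter system, 24 h treatment; mRNA quantified by RT-PCR/CE fluorescence; fit relative to DMSO.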

[13] = ATG_M_19_TRANS: Attagene TRANS-FACTORIAL HepG2 Assay for M19 Transcription Factor (Internal Marker) (AID 2282974; active = hit-call score of the fitted dose curve at least 0.9, where 1 is the maximum); details: HepG2 Attagene TRANS-FACTORIAL M19 internal marker reporter
Method in brief: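 Using RT-PCR and capillary electrophoresis, reporter mRNA from transiently transfected human HepG2 cells was quantified following 24 h exposure; activity was fitted in the positive direction against DMSO.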

[14] = ATG_PBREM_CIS: Attagene CIS-FACTORIAL HepG2 Assay for human Phenobarbital-responsive Enhancer Module (PBREM) (AID 2282955); details: HepG2 PBREM cis-reporter, Attagene multiplexed transcription; actives raise or lower the signal
Method in brief: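 Transfected liver-derived HepG2 cells exposed 24 h; PBREM reporter transcript quantified via RT-PCR and capillary electrophoresis, with activity in either direction referenced to DMSO.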

[15] = ATG_PPRE_CIS: Attagene CIS-FACTORIAL HepG2 Assay for human Peroxisome Proliferator-activated Response Element (PPRE) (AID 2282958); details: HepG2 PPRE cis-element reporter, Attagene transcription factor profiling; actives raise or lower the signal
Method in brief: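 Measured endpoint: PPRE-controlled reporter mRNA, detected by RT-PCR and capillary electrophoresis fluorescence, from transiently transfected HepG2 cells 24 h after dosing. Curves fitted in both directions using DMSO baseline.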

[16] = molecular target: Nuclear receptor subfamily 1 group I member 3 (Homo sapiens) (UniProt Q14994); assay: ATG_CAR_TRANS: Attagene TRANS-FACTORIAL HepG2 Assay for human Constitutive Androstane Receptor (CAR) (AID 2282969; active = hit-call score of the fitted dose curve at least 0.9, where 1 is the maximum;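 also: activators raise reporter mRNA above DMSO so AC50 marks induction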); details: HepG2 Attagene TRANS-FACTORIAL CAR reporter
Method in brief: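 Transiently transfected HepG2, multiplex TRANS reporters (CAR-Gal4 chimera driving GAL4-UAS reporter). 24 h dosing. Readout: reporter transcript by RT-PCR + capillary electrophoresis, fluorescence intensity; positive direction vs DMSO.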

[17] = ATG_RORE_CIS: Attagene CIS-FACTORIAL HepG2 Assay for human RAR-related Orphan Receptor Element (RORE) (AID 2282959); details: HepG2 Attagene cis-factorial RORE reporter, mRNA; actives raise or lower the signal
Method in brief: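 Transiently transfected HepG2 reporter cells were treated 24 h. Reporter transcripts were detected by RT-PCR and capillary electrophoresis, with bidirectional fitting against DMSO.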

Sequence of X-box-binding protein 1 (Homo sapiens) (P17861 whole entry, looked up): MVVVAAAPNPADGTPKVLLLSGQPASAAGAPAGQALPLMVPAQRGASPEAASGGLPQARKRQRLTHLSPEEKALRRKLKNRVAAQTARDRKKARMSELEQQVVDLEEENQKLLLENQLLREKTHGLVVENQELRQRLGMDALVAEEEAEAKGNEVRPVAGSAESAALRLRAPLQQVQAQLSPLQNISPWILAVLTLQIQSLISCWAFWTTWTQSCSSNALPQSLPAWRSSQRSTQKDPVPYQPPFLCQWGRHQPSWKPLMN
Sequence of Estrogen receptor (Homo sapiens) (P03372 whole entry, looked up, the tested form may be a part): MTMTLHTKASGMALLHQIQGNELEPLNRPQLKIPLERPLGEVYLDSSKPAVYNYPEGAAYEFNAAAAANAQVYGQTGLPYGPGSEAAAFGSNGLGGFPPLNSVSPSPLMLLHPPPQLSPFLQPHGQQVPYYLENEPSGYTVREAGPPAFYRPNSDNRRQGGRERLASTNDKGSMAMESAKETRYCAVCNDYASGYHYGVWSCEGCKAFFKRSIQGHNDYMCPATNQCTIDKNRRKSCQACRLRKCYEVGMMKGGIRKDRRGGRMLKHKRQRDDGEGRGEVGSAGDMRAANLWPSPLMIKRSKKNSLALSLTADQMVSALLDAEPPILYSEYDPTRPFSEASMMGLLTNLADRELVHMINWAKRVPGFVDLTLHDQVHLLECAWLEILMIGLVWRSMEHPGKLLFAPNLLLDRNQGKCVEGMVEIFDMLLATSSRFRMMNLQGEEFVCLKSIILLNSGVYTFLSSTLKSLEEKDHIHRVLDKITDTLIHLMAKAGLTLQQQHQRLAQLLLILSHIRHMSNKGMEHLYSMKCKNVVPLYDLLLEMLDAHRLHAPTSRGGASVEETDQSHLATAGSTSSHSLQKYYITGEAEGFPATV
Sequence of Nuclear receptor subfamily 1 group I member 3 (Homo sapiens) (Q14994 whole entry, looked up, the tested form may be a part): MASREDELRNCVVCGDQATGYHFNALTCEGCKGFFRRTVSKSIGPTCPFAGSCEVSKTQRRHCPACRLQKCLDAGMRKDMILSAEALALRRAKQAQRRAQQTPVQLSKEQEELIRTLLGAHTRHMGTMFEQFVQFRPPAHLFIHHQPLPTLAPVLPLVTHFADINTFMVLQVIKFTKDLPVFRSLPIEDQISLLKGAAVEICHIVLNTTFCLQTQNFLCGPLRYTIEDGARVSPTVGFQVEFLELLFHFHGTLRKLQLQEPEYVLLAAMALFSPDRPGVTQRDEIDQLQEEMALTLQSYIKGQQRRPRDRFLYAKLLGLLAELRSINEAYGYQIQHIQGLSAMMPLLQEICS
Sequence of Signal transducer and activator of transcription 3 (Homo sapiens) (P40763 whole entry, looked up, the tested form may be a part): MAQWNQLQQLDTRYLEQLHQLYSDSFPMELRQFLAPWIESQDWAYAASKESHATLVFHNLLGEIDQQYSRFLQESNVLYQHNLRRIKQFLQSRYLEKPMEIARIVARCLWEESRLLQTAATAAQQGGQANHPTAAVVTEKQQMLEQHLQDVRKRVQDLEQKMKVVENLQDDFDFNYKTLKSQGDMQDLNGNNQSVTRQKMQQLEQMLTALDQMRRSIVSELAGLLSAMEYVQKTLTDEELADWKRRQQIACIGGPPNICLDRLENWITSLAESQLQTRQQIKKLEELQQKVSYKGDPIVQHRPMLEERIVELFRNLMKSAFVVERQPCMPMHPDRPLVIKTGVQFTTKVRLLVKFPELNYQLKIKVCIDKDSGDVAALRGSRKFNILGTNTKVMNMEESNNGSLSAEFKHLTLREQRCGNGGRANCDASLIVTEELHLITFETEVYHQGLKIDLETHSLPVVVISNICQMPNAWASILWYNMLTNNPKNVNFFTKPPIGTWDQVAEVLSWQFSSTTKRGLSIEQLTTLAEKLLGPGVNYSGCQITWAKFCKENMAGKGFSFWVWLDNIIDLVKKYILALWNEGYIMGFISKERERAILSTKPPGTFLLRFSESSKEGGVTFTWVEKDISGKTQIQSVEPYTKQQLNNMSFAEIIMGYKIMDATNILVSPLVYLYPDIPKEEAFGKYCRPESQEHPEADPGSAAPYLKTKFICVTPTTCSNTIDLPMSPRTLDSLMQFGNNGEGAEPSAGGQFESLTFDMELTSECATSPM
Sequence of Transcription factor Sp1 (Homo sapiens) (P08047 whole entry, looked up, the tested form may be a part): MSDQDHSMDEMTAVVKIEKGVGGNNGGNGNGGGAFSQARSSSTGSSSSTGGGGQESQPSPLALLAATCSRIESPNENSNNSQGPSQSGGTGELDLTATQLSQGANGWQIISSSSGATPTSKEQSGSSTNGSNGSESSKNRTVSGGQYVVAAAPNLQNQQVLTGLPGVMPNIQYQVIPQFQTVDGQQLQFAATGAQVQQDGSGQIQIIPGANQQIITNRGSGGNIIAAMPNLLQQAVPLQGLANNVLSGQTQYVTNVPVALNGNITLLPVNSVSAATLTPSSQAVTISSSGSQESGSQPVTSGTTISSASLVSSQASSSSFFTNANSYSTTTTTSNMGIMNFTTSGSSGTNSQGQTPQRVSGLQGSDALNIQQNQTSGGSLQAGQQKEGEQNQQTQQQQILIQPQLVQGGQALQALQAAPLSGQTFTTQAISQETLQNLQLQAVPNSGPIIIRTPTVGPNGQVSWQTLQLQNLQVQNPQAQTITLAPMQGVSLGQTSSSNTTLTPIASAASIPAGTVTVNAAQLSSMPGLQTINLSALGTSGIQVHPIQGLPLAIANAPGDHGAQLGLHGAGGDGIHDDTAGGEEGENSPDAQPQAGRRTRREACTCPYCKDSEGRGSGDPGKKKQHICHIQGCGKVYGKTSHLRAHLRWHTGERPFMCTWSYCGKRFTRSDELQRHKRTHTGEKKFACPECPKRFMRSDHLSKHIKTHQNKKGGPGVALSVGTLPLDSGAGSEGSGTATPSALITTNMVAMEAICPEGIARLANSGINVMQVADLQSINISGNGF

Row | Structure (SMILES) | AC50 [1] | outcome [2] | outcome [3] | outcome [4] | outcome [5] | outcome [6] | AC50 [7] | outcome [8] | outcome [9] | outcome [10] | outcome [11] | outcome [12] | outcome [13] | outcome [14] | outcome [1] | outcome [15] | outcome [7] | outcome [16] | outcome [17]
1 | CCCCCOC(=O)COc1cc(N2C(=O)C3=C(CCCC3)C2=O)c(F)cc1Cl | 10.2 µM (active) | inactive | inactive | inactive | inactive | inactive | 26.6 µM (active) | inactive | inactive | inactive | inactive | inactive | inactive |  |  |  |  |  | 
2 | CCSC(=O)N(CC(C)C)CC(C)C |  | inactive | inactive | inactive | inactive | inactive |  | inactive | inactive | inactive | inactive | inactive |  | inactive | inactive | inactive | inactive | inactive | 
3 | COC(=O)c1ccccc1C(=O)O |  | inactive | inactive | inactive | inactive | inactive |  | inactive | inactive | inactive |  | inactive | inactive | inactive | inactive | inactive | inactive |  | 
4 | O=C(O)c1ccccc1 |  | inactive | inactive | inactive | inactive | inactive |  | inactive | inactive | inactive | inactive | inactive | inactive | inactive | inactive |  | inactive | inactive | inactive
5 | CCOC(=O)C(C)Oc1ccc(Oc2cnc3cc(Cl)ccc3n2)cc1 (stereo not drawn) | 35.1 µM (active) | inactive | inactive | inactive | inactive | inactive |  | inactive | inactive | inactive |  | inactive | inactive | inactive |  | inactive | inactive | inactive | 
